PubChem BioAssay AID1986 (Sanford-Burnham Center for Chemical Genomics, 2009)
Where “and” joins values, the source holds several entries; their conditions need not be identical. Equal values may be shown once. Among all 290,000 compounds or so, about 890 (0.31%) were called active. Cut-off read from the data, not from the text of the source: active = inhibition mostly above about 52% (no sharp cut-off); inactive = mostly below about 76%. The sample as a whole holds a higher share of actives than the screen did. Where a structure was tested more than once in an assay, its records may differ in their call.

Assay: inhibitors of HIV fusion peptide binding, primary screen, biochemical, uHTS, fluorescence dequenching (AID 1986)
Details: cell-free peptide binding, 30 min, stronger effect = higher value
[1] = measured here: repeat confirmation average inhibition, at 18.6 µM

Compound | inhibition (at 20 µM) | inhibition [1]
O=C(Nc1cc(S(=O)(=O)N2CCOCC2)ccc1N1CCOCC1)c1cccc(S(=O)(=O)N2CCCCC2)c1 | 0.7% (inactive) | –
CCCCC(CCC(=O)O)(C(=O)OCC)c1csc(Nc2ccc(C)cc2)n1 (configuration not stated) | 13.4% (inactive) | –
COc1cc(/C=C2\C(=O)NN(c3ccccc3)C2=O)cc([N+](=O)[O-])c1O | 32.8% (inactive) | –
CC(=O)c1ccc2c(c1)C1C=CCC1C(C(=O)O)N2 (configuration not stated) | 58.7% (inactive) | 17.4%
Cc1ccsc1/C=N/NC(=O)c1ccccn1 | -0.7% (inactive) | –
CC(=O)OCCNc1cc(N2CCN(C)CC2)c2noc3c2c1C(=O)c1ccccc1-3 | -2% (inactive) | –
Cc1ccc(C)c(NC(=O)c2ccccc2NS(=O)(=O)c2cc([N+](=O)[O-])ccc2C)c1 | 47.1% (inactive) | –
COC(=O)c1cc(OC)c(OC)cc1NC(=O)c1csc(C)c1 | -1.1% (inactive) | –
C/C(=N\NC(=O)CN(c1ccc(Oc2ccccc2)cc1)S(C)(=O)=O)C(C)(C)C | -0.5% (inactive) | –
CN(C)c1cccc(NC(=O)c2cccc3ccccc23)c1 | -1.2% (inactive) | –
S=C(NCc1ccccn1)Nc1ccccc1Cl | 1.2% (inactive) | –
CN(C)c1ccc(/C=C2\N=C(C(C)(C)C)OC2=O)cc1 | 28.5% (inactive) | –
CCOC(=O)c1ccc(N2C(=O)c3n[nH]c(-c4ccco4)c3C2c2ccc([N+](=O)[O-])cc2)cc1 (configuration not stated) | 60.1% (active) | –
N#Cc1c(N2CCCCC2)nc(N2CCCCC2)c2c1CCN(Cc1ccccc1)C2 | 8.7% (inactive) | –
CCOc1cc2c(cc1/C=C/C(=O)O)OC(C)C2 (configuration not stated) | -2.8% (inactive) | –
O=C(/C=C\c1ccco1)c1ccc(NC(=O)c2ccco2)cc1 | 58.2% (inactive) | 3%
Cc1c(Cl)c(C(=O)NC2C3CC4CC(C3)CC2C4)nn1C (configuration not stated) | -1.2% (inactive) | –
O=S(=O)(Nc1cccc(S(=O)(=O)N2CCCCCC2)c1)c1ccccc1 | -0.4% (inactive) | –
Oc1ccccc1N=Cc1c(O)ccc2ccccc12 | 67.4% (active) | –

Compound | inhibition (at 20 µM) | inhibition [1]
C=CCOC(=O)CCC(=O)Nc1cc(OC)nc(OC)n1 | -0.6% (inactive) | –
Cc1ccc(S(=O)(=O)N(CC(=O)Nc2ccccc2C(=O)O)c2ccccc2)cc1 | 10.7% (inactive) | –
Cc1ccc2c(c1C)NC(C(=O)O)C1CC=CC21 (configuration not stated) | 43.9% (inactive) | –
CCC(C)N1C(=O)/C(=C/c2c(NCCCOC(C)C)nc3c(C)cccn3c2=O)SC1=S (configuration not stated) | 75.6% (active) | 144%
N#Cc1c(N)sc(=S)c2c1CCN(Cc1ccccc1)C2 | 86.2% (active) | –
CC1CCN(S(=O)(=O)c2ccc(C(=O)OC(C)C(=O)NC3CCCCC3C)cc2)CC1 (configuration not stated) | 20% (inactive) | –
CCOC(=O)c1c(/N=C/C2=C(O)CC(C)(C)CC2=O)sc(C)c1C | 1.6% (inactive) | –
O=C(O)c1nn(-c2cccc(Cl)c2)c(=O)cc1O | 24.3% (inactive) | –
O=C(Nc1c2c(nn1-c1ccc([N+](=O)[O-])cc1)CS(=O)(=O)C2)C1CC1 | 0.9% (inactive) | –
O=S(=O)(NCCC1CC1(Cl)Cl)c1ccccc1 (configuration not stated) | -2% (inactive) | –
O=C(Oc1cccc(-n2cnnn2)c1)c1ccco1 | 12% (inactive) | –
CCOc1cc(/C=N/NC(N)=O)ccc1OCC(=O)Nc1ccc(C)c(C)c1 | -2% (inactive) | –
CN1CC=C2C(C#N)=C(N)C(C#N)(C#N)C(Cc3ccccc3)C2C1 (configuration not stated) | 52.9% (active) | –
O=C(/C=C/c1cc([N+](=O)[O-])ccc1OC(F)F)Nc1cccc2ccccc12 | 1.3% (inactive) | –
CC(=O)c1sc(Nc2cccc(C)c2)nc1C | 0.2% (inactive) | –
Cc1ccc(-n2nc3c(c2NC(=O)c2ccc4c(c2)OCO4)CS(=O)C3)cc1 (configuration not stated) | -0.3% (inactive) | –
Cn1c(=O)c2[nH]c(Nc3ccccc3)nc2n(C)c1=O | -0.7% (inactive) | –
CCn1ncc(Cl)c1C(=O)Nc1cc([N+](=O)[O-])ccc1OC | 0.4% (inactive) | –
CCn1cnc2scc(-c3ccc(OC)cc3)c2c1=O | 2% (inactive) | –

Compound | inhibition (at 20 µM) | inhibition [1]
Nc1nnc(CC(=O)N/N=C/c2cc([N+](=O)[O-])cc(Br)c2O)s1 | 61.2% (active) | –
CCOc1cc(/C=C2\SC(=Nc3ccc(F)cc3)N(c3ccc(F)cc3)C2=O)ccc1OCC(=O)O | 41.5% (inactive) | –
CCN(CC)c1ccc(/C=C2\SC(=O)N(C(C)C)C2=O)o1 | 56.4% (active) | –
CN(C)c1ccc(/C=C2\SC(N3CCCCC3)=NC2=O)cc1 | 74.1% (active) | 50.6%
Cc1ccc(C)c(N(C(=O)c2csnn2)C(C(=O)NC2CCCCC2)c2ccncc2)c1 (configuration not stated) | -2.4% (inactive) | –
S=C1NC(c2ccccc2)=CC(c2ccccc2)N1 (configuration not stated) | -0.8% (inactive) | –
CCCCNC(=O)Nc1nnc(SCC(=O)OCC)s1 | -2.1% (inactive) | –
Cc1ccc(C)c(S(=O)(=O)NCCCn2ccnc2)c1 | -0.3% (inactive) | –
O=C(Nc1cccc2ncccc12)c1ccc(F)cc1 | 2.1% (inactive) | –
CC(C)Nc1cc(N2CCCC2)ccc1[N+](=O)[O-] | -0.2% (inactive) | –
Cc1oc2cc3oc(=O)cc(C)c3cc2c1C | 1% (inactive) | –
O=C(O)c1c2c(nc3ccccc13)/C(=C/c1cccc([N+](=O)[O-])c1)CCC2 | 2.3% (inactive) | –
O=S(=O)(O)c1cccc(N=Nc2c(O)ccc3ccccc23)c1 | 10.9% (inactive) | –
CC(CCc1ccccc1)NC(=O)CSc1cccc[n+]1[O-] (configuration not stated) | 2.5% (inactive) | –
Cc1ccc(N=Cc2cccc(O)c2O)c(C)c1 | -1.8% (inactive) | –
O=C(O)c1cc(-c2ccco2)nc2ccc(Br)cc12 | 51.2% (inactive) and 65% (active) | 11.6%
CCOC(=O)C1=C(C)NC(=O)NC1c1ccc(OCC(=O)OC)c(OC)c1 (configuration not stated) | -0.4% (inactive) | –
CCOC(=O)C1(Cc2ccccc2)CCCN(Cc2cnn(CC)c2)C1 (configuration not stated) | -1.6% (inactive) | –
CCC(CCC(=O)Nc1cccc(C(=O)O)c1)C(=O)O (configuration not stated) | -0.2% (inactive) | –
